Screens as filed in PubChem.
The sample as a whole holds a higher share of hits than the screen did.
ALOX12 inh: blocks human arachidonate 12S-lipoxygenase | 580,000 compounds, 1.1% hits | purified 12hLO, xylenol orange hydroperoxide absorbance | Potency, µM (top dose mostly 108 µM), without a hit: at the top dose activity change, negative = inhibition, most hits filed as inhibitors | P18054 | AID 1671190; also: potency is read from the fitted curve at half-maximal effect
Target sequence (P18054 whole entry, looked up): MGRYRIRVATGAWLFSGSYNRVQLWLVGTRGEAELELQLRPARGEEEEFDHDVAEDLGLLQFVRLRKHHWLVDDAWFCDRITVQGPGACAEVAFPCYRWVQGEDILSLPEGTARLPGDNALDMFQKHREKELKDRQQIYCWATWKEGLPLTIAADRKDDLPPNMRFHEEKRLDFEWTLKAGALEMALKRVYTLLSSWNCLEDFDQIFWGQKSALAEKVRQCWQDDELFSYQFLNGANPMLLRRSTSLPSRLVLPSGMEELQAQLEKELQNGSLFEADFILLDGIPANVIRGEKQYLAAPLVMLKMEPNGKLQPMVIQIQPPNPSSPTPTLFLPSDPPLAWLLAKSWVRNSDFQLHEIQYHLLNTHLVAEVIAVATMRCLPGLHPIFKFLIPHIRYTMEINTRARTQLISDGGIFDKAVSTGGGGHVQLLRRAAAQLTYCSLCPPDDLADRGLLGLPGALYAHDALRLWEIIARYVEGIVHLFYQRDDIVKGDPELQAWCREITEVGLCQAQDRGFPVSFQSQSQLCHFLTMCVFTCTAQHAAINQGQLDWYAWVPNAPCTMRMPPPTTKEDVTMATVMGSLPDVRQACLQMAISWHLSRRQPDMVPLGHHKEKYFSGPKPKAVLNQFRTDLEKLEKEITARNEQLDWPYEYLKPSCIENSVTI
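Purified human 12hLO (150 nM final) in 25 mM Hepes, 0.01% Triton X-100, pH 7.0 was preincubated 15 min at room temperature with compound. Then 40 uM arachidonic acid was added, 30 min. Hydroperoxide was read by Fe-XO absorbance ratio 573/405 nm.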
DT40 TDP1 no CPT: qHTS for Inhibitors of human tyrosyl-DNA phosphodiesterase 1 (TDP1): qHTS in cells in absence of CPT; DT40 Tdp1-/- hTDP1 cells, no CPT, ATP luminescence, 48 h; 420,000 compounds, 15% hits; Potency, µM (titrated, usually from 46.2 µM), without a hit: at the highest dose activity change, negative = growth inhibition, most hits filed as inhibitors; also: potency is read from the fitted curve at half-maximal effect; nearly all actives have a fitted effect of over 55% in size
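Luminescent ATP content (CellTiter-Glo) served as the growth readout. Knockout chicken DT40 cells expressing human TDP1 were exposed to compounds without camptothecin for a minimum 48 hr at 37 °C.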
HT1080 IDH1KD tx: kills HT-1080 cells with IDH1 knockdown; HT-1080 IDH1 knockdown viability, ATP luminescence, 48 h; Potency, µM (top dose mostly 46.1 µM), inactives show at the top dose activity, negative = toxicity, actives largely listed as cytotoxic; 360,000 compounds, 2% hits; AID 686971;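 also: potency is read from the fitted curve at half-maximal effect; 0% = DMSO wells and -100% = cell-free medium wells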
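Assay cells: HT-1080 with IDH1 knockdown, 750 per well, RPMI/5% FBS. Exposure: 48 h at 37 °C following 2 h pre-incubation. Read: CellTiter-Glo luminescence; fitted concentration-response, curve class assigned.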
DT40 TDP1 CPT: DT40-hTDP1 cell growth loss with CPT. Potency, µM (titrated, usually from 46.2 µM), inactives show at the highest dose activity change, negative = growth inhibition, most hits filed as inhibitors. 420,000 compounds, 12% hits. chicken DT40 Tdp1-/-;hTDP1 cells + 20 nM CPT, ATP luminescence, 48 h; also: potency is read from the fitted curve at half-maximal effect; nearly all actives have a fitted effect of over 55% in size
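Chicken DT40 Tdp1-/- cells complemented with human TDP1, 400 cells/well, exposed to compounds plus 20 nM camptothecin for at least 48 h at 37 C; viability read as ATP content by CellTiter-Glo luminescence.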
IL1B secr inh: inflammasome signaling inhibition, IL-1 beta readout; THP-1 LPS/ATP IL-1B secretion, AlphaLISA, 16 h; stronger effect = lower value; activity change, % at 57.5 µM; 360,000 compounds, 4.7% hits; AID 743279; in the data active = activity change below about -50%; inconclusive = mostly about -30% to -49%
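Secreted IL-1B measured by AlphaLISA bead assay after 16 h compound exposure of THP-1 cells; compounds (final up to 57.5 uM) added 1 h before LPS (250 ng/mL) and ATP (1.25 mM) stimulation; lower signal means less secretion.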
HT1080NT lethal: kills 2HG-producing HT-1080-NT fibrosarcoma cells; HT-1080-NT fibrosarcoma viability, CellTiter-Glo ATP luminescence, 48 h; Potency, µM (top dose mostly 46.1 µM), without a hit: at the top dose activity, negative = less viability, actives largely listed as cytotoxic; 360,000 compounds, 1.6% hits; AID 686970;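 also: NT is the 2HG producing partner of a matched IDH1 knockdown line; potency is read from the fitted curve at half-maximal effect; 0% = DMSO-treated cells and -100% = media-only wells without cells; nearly all actives have a fitted effect of over 55% in size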
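A 48-hour cytotoxicity screen used HT-1080-NT cells plated 2 hours before compound delivery. ATP-based CellTiter-Glo luminescence measured viability, normalized to DMSO and no-cell controls.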
* = called active by the depositor; [ ] = dose if it differs, or a comment. Unless noted, calls follow the shape of the dose curve; as a rule, active = well fitted curve in the direction sought with a large enough effect; inconclusive = small, poorly fitted or top-dose-only effect, or another doubt; inactive = no such curve, though single readings can be large; an effect the other way counts as inactive or inconclusive. Unless noted, % is scaled to controls: 0 for no effect and ±100 for the full control effect.

`CCc1ccc(C(=O)c2cn(CC(=O)Nc3cc(OC)ccc3OC)c3nc(C)ccc3c2=O)cc1` gave ALOX12 inh -11%, DT40 TDP1 no CPT -67% and DT40 TDP1 CPT inconclusive.
`CCOC(=O)C1(CCOC)CCN(Cc2ccc(COC)o2)CC1` gave ALOX12 inh -1%, DT40 TDP1 no CPT -29%, HT1080 IDH1KD tx 2%, DT40 TDP1 CPT 0%, IL1B secr inh 10 and HT1080NT lethal -4%.
For Cc1ccc(/C=C/C(=O)Nc2cccc3ncccc23)o1 the results were ALOX12 inh -24%, DT40 TDP1 no CPT inconclusive, HT1080 IDH1KD tx 1%, DT40 TDP1 CPT inconclusive, IL1B secr inh -21 and HT1080NT lethal 0%.
For COc1ccc(C(=O)Nc2ccc3c(c2)CCCN3S(=O)(=O)c2ccc(C)cc2)c(OC)c1 the results were ALOX12 inh 3%, DT40 TDP1 no CPT 5.2µM* and DT40 TDP1 CPT 5.8µM*.
`CCN(CC(=O)Nc1ccccc1OC)C(=O)c1ccc(N(C)S(=O)(=O)c2ccc(C)cc2)cc1` gave ALOX12 inh 8%, DT40 TDP1 no CPT 16µM*, HT1080 IDH1KD tx 2%, DT40 TDP1 CPT 15µM*, IL1B secr inh -4 and HT1080NT lethal 13%.
`CCC(C)(C)n1nnnc1CN(Cc1ccco1)Cc1cc2cc3c(cc2[nH]c1=O)OCO3` gave DT40 TDP1 no CPT 16µM*, HT1080 IDH1KD tx 5%, DT40 TDP1 CPT 21µM*, IL1B secr inh inconclusive and HT1080NT lethal 6%.
For O=S(=O)(Nc1ccc(N2CCCCC2)cc1)c1cccc2cccnc12 the results were ALOX12 inh 0%, DT40 TDP1 no CPT inconclusive, HT1080 IDH1KD tx -12%, DT40 TDP1 CPT inconclusive, IL1B secr inh 13 and HT1080NT lethal 2%.
For CCC1Nc2ncnc(N3CCN(c4ccccc4)CC3)c2N(Cc2ccc(Br)cc2)C1=O (stereo not drawn) the results were ALOX12 inh inconclusive, DT40 TDP1 no CPT inconclusive, HT1080 IDH1KD tx -3%, DT40 TDP1 CPT 21µM*, IL1B secr inh inconclusive and HT1080NT lethal -1%.
`Cc1ccc(O)c(C(=O)c2cc(C#N)c(=O)n(C(C)c3ccccc3)c2)c1` (stereo not drawn) gave ALOX12 inh 3%, DT40 TDP1 no CPT 15µM*, HT1080 IDH1KD tx -9%, DT40 TDP1 CPT inconclusive, IL1B secr inh -15 and HT1080NT lethal -25%.
Screening c1ccc(COn2nnc3ccccc32)c(COn2nnc3ccccc32)c1 returned ALOX12 inh -16%, DT40 TDP1 no CPT 10µM*, HT1080 IDH1KD tx -2%, DT40 TDP1 CPT 18µM*, IL1B secr inh inconclusive and HT1080NT lethal -5%.
For Cc1ccc(S(=O)(=O)N2CCN(C(=O)C(CC(C)C)NC(N)=O)CC2)cc1 (stereo not drawn) the results were ALOX12 inh -17%.
Cc1ccc(C(=O)N2CCOCC2)cc1[N+](=O)[O-] was read as ALOX12 inh inconclusive, DT40 TDP1 no CPT -4%, HT1080 IDH1KD tx 15%, DT40 TDP1 CPT -10%, IL1B secr inh 25 and HT1080NT lethal 14%.
`O=C1COc2cc(S(=O)(=O)NCc3ccco3)c(Cl)cc2N1` gave ALOX12 inh 2%, DT40 TDP1 no CPT inconclusive and DT40 TDP1 CPT 18µM*.
COc1cccc(OCCNC(=O)c2ccccc2Sc2ccccc2C#N)c1 was read as ALOX12 inh -23%, DT40 TDP1 no CPT 16µM*, HT1080 IDH1KD tx 4%, DT40 TDP1 CPT inconclusive, IL1B secr inh 0 and HT1080NT lethal 6%.
Screening COc1cc(C)ccc1OCCSc1nc2ccc(NC(=O)c3ccccc3F)cc2s1 returned ALOX12 inh -6%, DT40 TDP1 no CPT -18% and DT40 TDP1 CPT inconclusive.
For COc1ccc(-n2cc(C(=O)c3cc(Cl)ccc3O)cc(C#N)c2=O)cc1 the results were ALOX12 inh inconclusive, DT40 TDP1 no CPT inconclusive, HT1080 IDH1KD tx -25%, DT40 TDP1 CPT 0%, IL1B secr inh 1 and HT1080NT lethal -25%.
O=C(Cn1c(NCc2ccccc2)nc2ccccc21)N1CCCCC1 was read as ALOX12 inh 2%.
`CC(C)NC(=O)c1nc2sccn2c1Br` gave ALOX12 inh 16%[176 µM].
Screening CN1CC(c2ccc(Cl)c(Cl)c2)[C@@]2(COc3ccccc3C2=O)[C@@]12C(=O)Nc1ccccc12 (stereo partly drawn) returned ALOX12 inh 0%, DT40 TDP1 no CPT inconclusive, HT1080 IDH1KD tx 7%, DT40 TDP1 CPT 18µM*, IL1B secr inh -12 and HT1080NT lethal -10%.
`NCCSc1ncc(C(F)(F)F)cc1Cl` gave ALOX12 inh 42%.
`Cc1cc(SCC(=O)O)c(C)cc1Br` gave ALOX12 inh -89%.
For Cc1ccc(CN(Cc2ccco2)C(=O)COc2cccc(C)c2C)o1 the results were ALOX12 inh 0%, DT40 TDP1 no CPT 18µM* and DT40 TDP1 CPT 16µM*.
Screening O=C(NCc1ccco1)c1ccc2c(c1)N(Cc1ccc(F)cc1)C(=O)c1ccccc1S2(=O)=O returned ALOX12 inh -26%, DT40 TDP1 no CPT 15µM* and DT40 TDP1 CPT inconclusive.
Screening COC(=O)[C@@]12C[C@@H](CC(=O)N3CCSCC3)C(=O)N(Cc3ccc4c(c3)OCO4)C1=CCC(C)(C)C2 returned ALOX12 inh -1%, DT40 TDP1 no CPT 15µM*, HT1080 IDH1KD tx -19%, DT40 TDP1 CPT inconclusive, IL1B secr inh -22 and HT1080NT lethal -25%.
For Cn1cccc1Cc1nnc(SCC(=O)Nc2nccs2)n1C the results were ALOX12 inh -3%, DT40 TDP1 no CPT -6%, HT1080 IDH1KD tx 2%, DT40 TDP1 CPT -2%, IL1B secr inh 0 and HT1080NT lethal 23%.
